Common to all, as to experiment: DAPPL (digital affinity profiling via proximity ligation, sequencing); 10 mM Tris-HCl pH 7.5, 50 mM NaCl, 1 mM DTT, 4% glycerol, room temperature, 30 min; GST-TFs on glutathione beads, 16-mer random dsDNA library, 0.1% formaldehyde crosslink after washing; high values mean tight binding
What all share (settings): protein: recombinant; tags: N-terminal GST; dsDNA, one strand shown

For one assay, the target named is T1, ERF (Homo sapiens, UniProt P50548 1-548).
T1 sequence: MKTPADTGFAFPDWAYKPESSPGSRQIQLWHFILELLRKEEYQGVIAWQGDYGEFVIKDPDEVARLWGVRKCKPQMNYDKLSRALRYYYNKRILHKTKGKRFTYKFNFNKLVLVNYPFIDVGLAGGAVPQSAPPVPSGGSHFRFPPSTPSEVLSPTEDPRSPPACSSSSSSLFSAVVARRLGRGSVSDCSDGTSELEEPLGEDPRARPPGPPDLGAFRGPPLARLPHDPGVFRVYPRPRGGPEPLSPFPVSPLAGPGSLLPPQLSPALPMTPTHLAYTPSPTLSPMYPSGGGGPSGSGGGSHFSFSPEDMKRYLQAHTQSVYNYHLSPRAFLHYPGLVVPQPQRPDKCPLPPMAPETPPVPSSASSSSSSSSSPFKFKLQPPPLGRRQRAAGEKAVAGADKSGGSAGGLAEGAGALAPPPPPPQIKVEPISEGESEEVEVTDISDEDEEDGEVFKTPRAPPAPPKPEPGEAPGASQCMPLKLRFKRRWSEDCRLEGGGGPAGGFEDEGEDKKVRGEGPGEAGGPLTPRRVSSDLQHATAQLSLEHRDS
The procedure, abridged: (§1)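 Human transcription factors carrying a GST fusion were produced in yeast, bound to glutathione beads, tagged with DNA barcodes and pooled together with a tag-only sample. Each pool was held with 200 nmole of a random double-stranded 16-mer DNA library in Tris/NaCl/DTT/glycerol buffer for 30 min at room temperature, then washed, crosslinked in 0.1% formaldehyde, proximity-ligated with BsaI/T4 ligase (1 h, 37 °C), PCR-amplified and sequenced on an Illumina NextSeq500. Binding signal is the read frequency of each hexamer for a given factor divided by its frequency in the tag-only sample.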

The next assay concerns the target T2, ETV3L (Homo sapiens, UniProt Q6ZN32 1-361).
T2 sequence: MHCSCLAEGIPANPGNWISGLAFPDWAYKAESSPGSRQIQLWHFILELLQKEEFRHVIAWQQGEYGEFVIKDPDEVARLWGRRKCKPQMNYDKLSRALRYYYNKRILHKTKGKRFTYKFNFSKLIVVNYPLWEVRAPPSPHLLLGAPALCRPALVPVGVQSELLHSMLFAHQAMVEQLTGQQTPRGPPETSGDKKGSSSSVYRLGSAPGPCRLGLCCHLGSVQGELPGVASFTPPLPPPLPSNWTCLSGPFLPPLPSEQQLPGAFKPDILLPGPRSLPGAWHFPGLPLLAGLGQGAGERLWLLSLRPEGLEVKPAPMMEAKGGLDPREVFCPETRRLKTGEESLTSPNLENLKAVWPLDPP
The procedure, abridged:
as §1

For another assay, the target named is T3, ETS2 (Homo sapiens, UniProt P15036 1-469).
T3 sequence: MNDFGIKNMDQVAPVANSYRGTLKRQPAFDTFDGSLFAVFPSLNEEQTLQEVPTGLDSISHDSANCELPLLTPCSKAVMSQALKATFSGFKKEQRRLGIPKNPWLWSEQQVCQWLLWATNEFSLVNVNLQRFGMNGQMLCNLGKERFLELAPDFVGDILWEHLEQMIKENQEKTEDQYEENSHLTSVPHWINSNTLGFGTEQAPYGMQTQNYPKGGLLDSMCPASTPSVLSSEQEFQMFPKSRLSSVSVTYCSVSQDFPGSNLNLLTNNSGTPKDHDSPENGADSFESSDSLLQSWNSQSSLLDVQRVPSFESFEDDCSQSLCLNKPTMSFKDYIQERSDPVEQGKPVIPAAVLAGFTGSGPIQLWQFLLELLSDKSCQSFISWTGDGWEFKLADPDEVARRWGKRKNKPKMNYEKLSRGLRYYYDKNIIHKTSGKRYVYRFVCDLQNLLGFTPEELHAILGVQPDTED
The essentials: as §1

In a further assay the target is T4, SPDEF (Homo sapiens, UniProt O95238 1-335).
T4 sequence: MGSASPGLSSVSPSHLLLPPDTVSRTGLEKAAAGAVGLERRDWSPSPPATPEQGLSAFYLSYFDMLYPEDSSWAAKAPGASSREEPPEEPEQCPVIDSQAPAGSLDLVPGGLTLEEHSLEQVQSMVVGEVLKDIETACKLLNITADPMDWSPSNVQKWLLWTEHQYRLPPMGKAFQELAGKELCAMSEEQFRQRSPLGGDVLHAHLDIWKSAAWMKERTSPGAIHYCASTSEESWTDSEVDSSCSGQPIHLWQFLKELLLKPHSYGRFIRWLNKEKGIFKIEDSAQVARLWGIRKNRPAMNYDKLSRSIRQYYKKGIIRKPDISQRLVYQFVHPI
The essentials: as §1

The next assay has as its target T5, ETV7 (Homo sapiens, UniProt Q9Y603 1-341).
T5 sequence: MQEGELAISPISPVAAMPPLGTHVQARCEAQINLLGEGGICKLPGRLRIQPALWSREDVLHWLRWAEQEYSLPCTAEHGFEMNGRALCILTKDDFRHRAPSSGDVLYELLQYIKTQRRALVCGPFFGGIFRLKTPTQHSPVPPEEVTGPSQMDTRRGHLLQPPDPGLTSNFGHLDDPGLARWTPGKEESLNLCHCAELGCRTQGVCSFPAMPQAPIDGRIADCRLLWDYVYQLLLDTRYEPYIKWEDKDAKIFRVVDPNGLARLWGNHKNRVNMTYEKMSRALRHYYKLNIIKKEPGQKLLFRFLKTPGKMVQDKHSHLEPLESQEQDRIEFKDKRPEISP
The essentials: as §1

Another assay has as its target T6, ELF5 (Homo sapiens, UniProt Q9UKW6-2 1-255).
T6 sequence: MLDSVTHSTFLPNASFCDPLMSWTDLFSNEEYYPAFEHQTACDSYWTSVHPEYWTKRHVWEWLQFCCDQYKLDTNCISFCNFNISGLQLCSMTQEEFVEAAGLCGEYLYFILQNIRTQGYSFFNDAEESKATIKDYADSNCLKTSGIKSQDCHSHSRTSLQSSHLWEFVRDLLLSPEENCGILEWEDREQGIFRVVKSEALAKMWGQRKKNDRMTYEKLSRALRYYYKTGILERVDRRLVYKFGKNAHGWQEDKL
The essentials:
as §1

In the next assay the target is T7, ETV3 (Homo sapiens, UniProt P41162-2 1-143).
T7 sequence: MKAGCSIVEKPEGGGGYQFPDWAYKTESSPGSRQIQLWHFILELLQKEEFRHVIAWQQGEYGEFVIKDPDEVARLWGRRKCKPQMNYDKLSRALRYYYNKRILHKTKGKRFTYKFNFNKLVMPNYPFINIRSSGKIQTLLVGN
The essentials:
as §1

For the next assay, the target named is ETV6 (Homo sapiens, UniProt P41212 1-452). The procedure, abridged:
as §1

Sequence of ETV6 (P41212 whole entry): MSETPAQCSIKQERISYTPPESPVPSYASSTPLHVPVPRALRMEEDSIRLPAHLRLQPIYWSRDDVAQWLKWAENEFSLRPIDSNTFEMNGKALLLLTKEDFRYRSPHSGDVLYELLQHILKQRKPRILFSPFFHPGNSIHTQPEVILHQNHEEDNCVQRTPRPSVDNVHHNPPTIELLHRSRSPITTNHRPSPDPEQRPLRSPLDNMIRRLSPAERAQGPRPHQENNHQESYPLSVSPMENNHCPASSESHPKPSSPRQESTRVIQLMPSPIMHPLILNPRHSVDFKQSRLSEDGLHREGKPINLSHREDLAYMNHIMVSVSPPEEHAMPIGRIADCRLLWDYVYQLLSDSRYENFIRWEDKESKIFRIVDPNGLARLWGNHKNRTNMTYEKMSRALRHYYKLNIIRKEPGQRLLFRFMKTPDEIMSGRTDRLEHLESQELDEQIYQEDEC

Consider GATGAC, for which the binding signal in the assay with ERF was 1.45 fold enrichment (6-mer frequency, TF over GST control); with ETV3L, 1.53 fold enrichment (6-mer frequency, TF over GST control); with ETS2, 1.44 fold enrichment (6-mer frequency, TF over GST control); in the assay with SPDEF it was 1.55 fold enrichment (6-mer frequency, TF over GST control); in the assay with ETV7 it was 1.61 fold enrichment (6-mer frequency, TF over GST control); in the assay with ELF5, 1.53 fold enrichment (6-mer frequency, TF over GST control). Further, the binding signal with ETV3 is 1.56 fold enrichment (6-mer frequency, TF over GST control); with ETV6 it was 1.43 fold enrichment (6-mer frequency, TF over GST control).

Regarding ATCGAT, the binding signal with ERF was 1.13 fold enrichment (6-mer frequency, TF over GST control); with ETV3L, 1.17 fold enrichment (6-mer frequency, TF over GST control); with ETS2, 1.1 fold enrichment (6-mer frequency, TF over GST control); with SPDEF it was 1.09 fold enrichment (6-mer frequency, TF over GST control); with ETV7, 1.11 fold enrichment (6-mer frequency, TF over GST control); with ELF5 it was 1.09 fold enrichment (6-mer frequency, TF over GST control). The binding signal is 1.15 fold enrichment (6-mer frequency, TF over GST control) in the assay with ETV3 and 1.11 fold enrichment (6-mer frequency, TF over GST control) with ETV6.

Regarding TACCCG, the binding signal in the assay with ERF is 1.41 fold enrichment (6-mer frequency, TF over GST control); with ETV3L, 1.56 fold enrichment (6-mer frequency, TF over GST control); in the assay with ETS2, 1.42 fold enrichment (6-mer frequency, TF over GST control); with SPDEF it was 1.59 fold enrichment (6-mer frequency, TF over GST control); with ETV7 it was 1.43 fold enrichment (6-mer frequency, TF over GST control); with ELF5 it was 1.5 fold enrichment (6-mer frequency, TF over GST control). Further, the binding signal with ETV3 was 1.47 fold enrichment (6-mer frequency, TF over GST control); in the assay with ETV6, 1.5 fold enrichment (6-mer frequency, TF over GST control).

As for CCCGTT, the binding signal with ERF is 1.13 fold enrichment (6-mer frequency, TF over GST control); with ETV3L it was 1.19 fold enrichment (6-mer frequency, TF over GST control); in the assay with ETS2 it was 1.1 fold enrichment (6-mer frequency, TF over GST control); with SPDEF it was 1.2 fold enrichment (6-mer frequency, TF over GST control); in the assay with ETV7, 1.19 fold enrichment (6-mer frequency, TF over GST control); with ELF5 it was 1.27 fold enrichment (6-mer frequency, TF over GST control). The binding signal was 1.17 fold enrichment (6-mer frequency, TF over GST control) with ETV3 and 1.16 fold enrichment (6-mer frequency, TF over GST control) in the assay with ETV6.

With TAAGAT, the binding signal in the assay with ERF is 1.3 fold enrichment (6-mer frequency, TF over GST control); in the assay with ETV3L, 1.12 fold enrichment (6-mer frequency, TF over GST control); in the assay with ETS2 it was 1.19 fold enrichment (6-mer frequency, TF over GST control); in the assay with SPDEF it was 1.31 fold enrichment (6-mer frequency, TF over GST control); in the assay with ETV7, 1.19 fold enrichment (6-mer frequency, TF over GST control); with ELF5 it was 1.11 fold enrichment (6-mer frequency, TF over GST control). Moreover, the binding signal in the assay with ETV3 was 1.2 fold enrichment (6-mer frequency, TF over GST control); with ETV6, 1.28 fold enrichment (6-mer frequency, TF over GST control).

CTTAAA: the binding signal with ERF was 1.17 fold enrichment (6-mer frequency, TF over GST control); in the assay with ETV3L, 1.3 fold enrichment (6-mer frequency, TF over GST control); in the assay with ETS2, 1.28 fold enrichment (6-mer frequency, TF over GST control); in the assay with SPDEF, 1.27 fold enrichment (6-mer frequency, TF over GST control); in the assay with ETV7 it was 1.19 fold enrichment (6-mer frequency, TF over GST control); with ELF5, 1.16 fold enrichment (6-mer frequency, TF over GST control). Also, the binding signal in the assay with ETV3 was 1.22 fold enrichment (6-mer frequency, TF over GST control); in the assay with ETV6, 1.26 fold enrichment (6-mer frequency, TF over GST control).

As to ATATGC, the binding signal with ERF was 1.15 fold enrichment (6-mer frequency, TF over GST control); with ETV3L, 1.11 fold enrichment (6-mer frequency, TF over GST control); with ETS2 it was 1.19 fold enrichment (6-mer frequency, TF over GST control); in the assay with SPDEF, 1.14 fold enrichment (6-mer frequency, TF over GST control); with ETV7, 1.11 fold enrichment (6-mer frequency, TF over GST control); with ELF5, 1.12 fold enrichment (6-mer frequency, TF over GST control). The binding signal with ETV3 was 1.16 fold enrichment (6-mer frequency, TF over GST control); with ETV6, 1.12 fold enrichment (6-mer frequency, TF over GST control).

The values above are taken from paper PMC7862700, “An all-to-all approach to the identification of sequence-specific readers for epigenetic DNA modifications on cytosine”.
